# Source: the antibiotic and cytotoxicity screens of Wong et al. (2023)
# Out of some 39,000 compounds screened, about 1,500 (3.8%) were called active. Many of the other results were omitted from the sample, so actives are more common in it than they were.
# System: HSkMC (human skeletal muscle cells)
# Test: cytotoxicity call (relative viability < 0.9)
# Details: 10 µM
row,SMILES,cytotoxicity call
1,COc1ccc(S(=O)(=O)Nc2ccc3c(c2)CC(=O)N([C@H](C)CO)C[C@@H](C)[C@@H](CN(C)C)O3)cc1,inactive
2,C[C@@H]1CN([C@@H](C)CO)C(=O)Cc2cc(NC(=O)Cn3cnnn3)ccc2O[C@@H]1CN(C)C(=O)Nc1cccc2ccccc12,inactive
3,COc1ccc2c3c(n(c2c1)C)[C@@H](CO)N(CC1CC1)C[C@]13CCN(CC1)S(=O)(=O)c1cn(cn1)C,inactive
4,C[N+](C)(C)CCCCNC(=O)[C@H]1C[C@H]2C(=O)N3CCC[C@H]3C(=O)N2[C@H]1c1cccc(OCCO)c1,inactive
5,Cc1ccccc1[C@@H](c1ncccc1C)N(C)C(=O)C1CCN(CCOc2ccc3ccccc3c2)CC1,inactive
6,C[C@@H]1CN([C@@H](C)CO)C(=O)c2cccc(NS(=O)(=O)c3cn(C)cn3)c2O[C@H]1CN(C)S(=O)(=O)c1ccc(Cl)cc1,inactive
7,CS(=O)(=O)Nc1ccc2c(c1)[C@H]1C[C@H](CC(=O)NCc3ccc(-c4ccccc4)cc3)O[C@@H](CO)[C@H]1O2,inactive
8,C[C@H](CO)N1C[C@H](C)[C@H](CN(C)Cc2ccc(Cl)c(Cl)c2)Oc2ccc(NS(=O)(=O)c3ccc(Cl)cc3)cc2CC1=O,active
9,Cn1nnnc1SCC(=O)Nc1ncccn1,inactive
10,CCCNC(=O)N(C)C[C@@H]1Oc2cc(C#Cc3cccc(F)c3)ccc2S(=O)(=O)N([C@@H](C)CO)C[C@H]1C,inactive
11,C[C@@H]1CN([C@H](C)CO)C(=O)c2cccc(NC(=O)C3CC3)c2O[C@H]1CN(C)S(=O)(=O)c1ccc(Cl)cc1,inactive
12,C[C@@H]1CN([C@H](C)CO)C(=O)c2cc(NC(=O)Nc3ccc(F)cc3)ccc2O[C@H]1CN(C)C(=O)Nc1ccc(C(F)(F)F)cc1,inactive
13,COCC#Cc1ccc2c(c1)O[C@H](CN(C)S(=O)(=O)c1ccc(F)cc1)[C@H](C)CN([C@@H](C)CO)S2(=O)=O,inactive
14,C[C@@H]1CN([C@@H](C)CO)C(=O)c2cc(NC(=O)Cc3cn(C)c4ccccc34)ccc2O[C@H]1CN(C)Cc1ccc(-c2ccccc2)cc1,inactive
15,O=C(O)CCC(=O)O,inactive
16,C[C@H]1CN([C@@H](C)CO)C(=O)Cc2cc(NS(=O)(=O)c3cn(C)cn3)ccc2O[C@@H]1CN(C)S(=O)(=O)c1ccc(Cl)cc1,inactive
17,CCS(=O)(=O)N1CC[C@@H]2CO[C@H](CN3CCN(C)CC3)[C@@H]2C1,inactive
18,O=C1CN(S(=O)(=O)Cc2ccccc2)C[C@H]2[C@@H](c3ccc(C#Cc4cccc(F)c4)cc3)[C@@H](CO)N12,inactive
19,C[C@@H]1CN([C@H](C)CO)C(=O)c2cccc(NC(=O)c3nc4ccccc4s3)c2O[C@H]1CN(C)Cc1ccc(C(F)(F)F)cc1,active
20,C[C@@H]1CCCCO[C@@H](CN(C)C(=O)CCC(F)(F)F)[C@@H](C)CN([C@@H](C)CO)C(=O)c2cc(NC(=O)c3ccccc3)ccc2O1,inactive
21,C[C@@H]1CN([C@H](C)CO)C(=O)c2cc(NC(=O)Cc3cn(C)c4ccccc34)ccc2O[C@H]1CN(C)C(=O)Nc1cccc2ccccc12,active
22,C[C@@H]1CCCCO[C@@H](CN(C)C(=O)Nc2cccc3ccccc23)[C@@H](C)CN([C@@H](C)CO)C(=O)c2cc(NC(=O)C3CCCCC3)ccc2O1,active

row,SMILES,cytotoxicity call
1,C[C@@H]1CN([C@@H](C)CO)C(=O)Cc2cc(NS(=O)(=O)c3ccc(Cl)cc3)ccc2O[C@@H]1CN(C)Cc1ccc(Cl)c(Cl)c1,active
2,O=C(C[C@H]1CC[C@@H]2[C@H](COC[C@H](O)CN2S(=O)(=O)c2ccc(Cl)cc2)O1)NCCN1CCCCC1,inactive
3,Cc1ccc(S(=O)(=O)N[C@H]2C=C[C@H](CC(=O)NCCN3CCCCC3)O[C@@H]2CO)cc1,inactive
4,COc1ccc(CN(C)C[C@H]2Oc3c(NC(=O)c4ccc(-c5nccs5)cc4)cccc3C(=O)N([C@H](C)CO)C[C@@H]2C)cc1,inactive
5,C[C@H](CO)N1C[C@H](C)[C@@H](CN(C)C(=O)Nc2ccc(F)cc2)OCCCC[C@H](C)Oc2ccc(NC(=O)Nc3cccc4ccccc34)cc2C1=O,inactive
6,CO[C@@H]1CN(C)C(=O)c2ccc(NS(=O)(=O)CC(F)(F)F)cc2OC[C@H](C)N(Cc2cccnc2)C[C@H]1C,inactive
7,COc1ccc(NC(=O)N2C[C@H](O)COC[C@H]3O[C@@H](CC(=O)NCc4ccccc4OC)CC[C@@H]32)cc1,inactive
8,C[C@@H]1CN([C@H](C)CO)C(=O)c2cc(NS(=O)(=O)c3ccccc3)ccc2O[C@@H]1CN(C)Cc1ccc(-c2ccccc2)cc1,inactive
9,COC[C@@H]1CN(C(=O)[C@H]2CCCN2C)N1,inactive
10,C[C@@H](NC(=O)N(C)C[C@H]1OCc2ccccc2-c2c(n(C)c3ccccc23)C(=O)N([C@@H](C)CO)C[C@@H]1C)c1ccccc1,inactive
11,O=C(C[C@@H]1C[C@@H]2c3cc(NC(=O)Nc4ccc(C(F)(F)F)cc4)ccc3O[C@@H]2[C@@H](CO)O1)NCCc1ccccc1,inactive
12,COc1ccc(S(=O)(=O)N(C)C[C@@H]2Oc3c(NS(=O)(=O)c4cn(C)cn4)cccc3C(=O)N([C@@H](C)CO)C[C@@H]2C)cc1,inactive
13,COc1cccc(C#Cc2ccc3c(c2)O[C@H](CN(C)S(=O)(=O)c2ccccc2F)[C@@H](C)CN([C@@H](C)CO)S3(=O)=O)c1,inactive
14,C[C@@H]1CN([C@@H](C)CO)C(=O)Cc2cc(NC(=O)Cc3cn(C)c4ccccc34)ccc2O[C@H]1CN(C)Cc1ccc(-c2ccccc2)cc1,inactive
15,C[C@H](CO)N1C[C@H](C)[C@@H](CN(C)Cc2ccc(Oc3ccccc3)cc2)Oc2c(NC(=O)C3CCCCC3)cccc2C1=O,active
16,C[C@@H]1CCCCO[C@H](CN(C)S(=O)(=O)c2cccs2)[C@@H](C)CN([C@H](C)CO)C(=O)c2cc(NC(=O)C3CCCCC3)ccc2O1,inactive
17,O=C(c1ccccc1O)N1CCOCC1,inactive
18,C[C@@H]1CN([C@@H](C)CO)C(=O)Cc2cc(NC(=O)Nc3ccc(C(F)(F)F)cc3)ccc2O[C@H]1CN(C)CC1CCCCC1,active
19,C[C@@H]1CN([C@@H](C)CO)C(=O)Cc2cc(NC(=O)Nc3ccccc3)ccc2O[C@H]1CN(C)Cc1ccc(Cl)c(Cl)c1,inactive
20,COc1ccc(S(=O)(=O)N(C)C[C@H]2Oc3ncc(-c4ccncc4)cc3C(=O)N([C@@H](C)CO)C[C@@H]2C)cc1,inactive
21,CCCCCCCCCCCCC[N+](C)(C)Cc1ccccc1.O.[Cl-],active
22,C[C@@H]1CN([C@@H](C)CO)C(=O)c2cccc(NC(=O)CCCCCC(=O)Nc3ccccc3N)c2O[C@H]1CN(C)S(=O)(=O)c1cn(C)cn1,inactive

row,SMILES,cytotoxicity call
1,COc1ccc(CN(C)C[C@@H]2Oc3ccc(NC(=O)Nc4cccc5ccccc45)cc3CC(=O)N([C@H](C)CO)C[C@H]2C)cc1,inactive
2,CNC(=O)C[C@@H]1CC[C@H]2[C@@H](COC[C@@H](O)CN2C(=O)c2ccc3c(c2)OCO3)O1,inactive
3,CCCCOCCOc1ccc(-c2ccc3c(c2)/C=C(/C(=O)Nc2ccc([S@@](=O)Cc4cncn4CCC)cc2)CCCN3CC(C)C)cc1,active
4,C[C@@H]1CCCCO[C@@H](CN(C)C(=O)C2CCCCC2)[C@H](C)CN([C@H](C)CO)C(=O)c2cc(NC(=O)Nc3ccc(C(F)(F)F)cc3)ccc2O1,inactive
5,Nc1nc(Cl)nc2c1ncn2[C@H]1C[C@H](O)[C@@H](CO)O1,active
6,COc1ccc(NC(=O)N(C)C[C@@H]2Oc3ccc(NS(=O)(=O)c4c(C)noc4C)cc3C(=O)N([C@@H](C)CO)C[C@@H]2C)cc1,inactive
7,C[C@H](CO)N1C[C@H](C)[C@H](CN(C)Cc2ccc(C(F)(F)F)cc2)Oc2ccc(NC(=O)Cc3ccccc3)cc2C1=O,inactive
8,C[C@@H]1CCCCO[C@@H](CN(C)C(=O)c2ccccc2)[C@H](C)CN([C@H](C)CO)C(=O)c2cc(NC(=O)Nc3cccc4ccccc34)ccc2O1,inactive
9,COc1ccc(NC(=O)N(C)C[C@@H]2Oc3ncc(C#CCN(C)C)cc3C(=O)N([C@@H](C)CO)C[C@H]2C)cc1,inactive
10,C[C@H](CO)N1C[C@H](C)[C@H](CN(C)S(=O)(=O)c2ccc(F)cc2)Oc2cc(C#Cc3ccncc3)ccc2S1(=O)=O,inactive
11,C=CC(=O)Nc1cccc(C)c1Nc1ncc2cc(-c3c(Cl)c(OC)cc(OC)c3Cl)ccc2n1,inactive
12,C[C@@H]1CN([C@H](C)CO)C(=O)c2cc(NC(=O)Nc3ccc(C(F)(F)F)cc3)ccc2O[C@@H](C)CCCCO[C@H]1CN(C)Cc1ccc(C(F)(F)F)cc1,active
13,C[C@@H]1CN([C@@H](C)CO)C(=O)c2cc(NC(=O)C3CCCCC3)ccc2O[C@@H]1CN(C)Cc1ccc(C(F)(F)F)cc1,inactive
14,C[C@@H]1CN([C@H](C)CO)C(=O)Cc2cc(NC(=O)Nc3cccc4ccccc34)ccc2O[C@@H]1CN(C)S(=O)(=O)c1ccc(F)cc1,inactive
15,C[C@@H]1CN([C@@H](C)CO)S(=O)(=O)c2ccc(C#CC3(O)CCCC3)cc2O[C@@H]1CN(C)C(=O)Cc1cccnc1,inactive
16,C[C@H]1O[C@@H](O[C@H]2CC[C@@]3(C)[C@@H](CC[C@@]4(C)[C@@H]3CC=C3[C@H]5C[C@](C)(C(=O)O)CC[C@]5(C(=O)O[C@H]5O[C@@H](CO)[C@@H](O)[C@@H](O)[C@@H]5O)CC[C@@]34C)[C@@]2(C)CO)[C@@H](O)[C@@H](O[C@H]2O[C@@H](CO)[C@@H](O)[C@@H](O)[C@@H]2O)[C@@H]1O,inactive
17,C[C@@H]1CN([C@@H](C)CO)C(=O)c2cc(NC(=O)Nc3ccc(C(F)(F)F)cc3)ccc2O[C@@H]1CN(C)Cc1ccc2c(c1)OCO2,active
18,C[C@H](CO)N1C[C@H](C)[C@H](CN(C)S(C)(=O)=O)Oc2ccc(NS(=O)(=O)c3ccc(F)cc3)cc2CC1=O,inactive
19,Cc1ccc(S(=O)(=O)Nc2ccc3c(c2)C(=O)N([C@@H](C)CO)C[C@@H](C)[C@H](CN(C)Cc2ccc(C(F)(F)F)cc2)OCCCC[C@H](C)O3)cc1,inactive
20,C[C@H]1CCCCO[C@@H](CN(C)Cc2ccc3c(c2)OCO3)[C@@H](C)CN([C@@H](C)CO)C(=O)c2cc(NC(=O)Nc3ccc(C(F)(F)F)cc3)ccc2O1,active
21,O=C(C[C@H]1CC[C@H](NS(=O)(=O)c2ccc(F)cc2)[C@H](CO)O1)N1CCC(Cc2ccccc2)CC1,inactive
